Records with an inconclusive call do not appear. Activity calls are given as the source filed them. Unless noted, calls come from the whole dose curve; as a rule, active = well fitted curve in either direction with a large enough effect (not every such curve was filed as active); inconclusive = small, poorly fitted or top-dose-only effect, or another doubt; inactive = flat fitted curve, though single readings scatter.

The nature of assay [1]: AP1 Signaling Pathway (AID 357).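 Note: ME-180 reporter cells stimulated with EGF at its EC50 level; % is set by controls: 0 for no effect and ±100 for the full control effect.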 A digest of the protocol: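 Modulation of EGF-driven AP-1 transcription was assessed with a beta-lactamase reporter in ME-180 cells. Compound and EC50 EGF were co-incubated 5 hours at 37 °C before 2.5-hour CCF4 loading at room temperature and dual-emission reading.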
Assay [2] concerns the target Cytochrome P450 1A2 (Homo sapiens) (UniProt P05177). Briefly: p450-cyp1a2 (AID 410; calls by dose curve; note: potency is the fitted concentration of half-maximal effect;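 for activity change, negative = inhibition: -100% = full effect of reference inhibitor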). The method, boiled down: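 Human CYP1A2 (20nM) demethylated Luciferin-ME at its Km (100uM) in 100mM KPO4. After 10 min compound preincubation, NADPH regeneration ran the reaction 60 min at room temperature. Luciferin was read by luminescence, normalized to 57 uM furafylline.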
Assay [3] in a line: NFAT Signaling Pathway (AID 444).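 Note: carbachol stimulus at about its EC50 of 1 µM final; % is set by controls: 0 for no effect and ±100 for the full control effect.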 Particulars: Jurkat NFAT-bla M1, carbachol, beta-lactamase ratio, 5 h; at 17.2 µM (top of the series) unless noted. The method, boiled down: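 Jurkat cells with NFAT-driven β-lactamase reporter and co-expressed M1 receptor, stimulated with carbachol (final 1 uM, ~EC50), compound titration, 5 h at 37 °C. CCF4 loaded 1 h at RT; 460/530 nm ratio gave %activity and AC50.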

A short description of assay [4]: Stat Signaling Pathway (AID 446).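 Note: ME-180 cervical cancer cells given 40 pM IL-6 alongside compound; SIE-controlled beta-lactamase reporter measured as 460/530 nm FRET emission ratio; % is set by controls: 0 for no effect and ±100 for the full control effect.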 The method, boiled down: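 Reporter line: ME-180 cervical carcinoma, SIE-beta-lactamase. Treatment: compound with 40 pM IL-6, 5 hrs, 37 C, in low-serum OPTI-MEM with 10 mM HEPES pH 7.3. Detection: 460/530 nm fluorescence.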
The target of assay [5] is Glucocorticoid receptor (Homo sapiens) (UniProt P04150). Briefly: GR-EFC Redistribution (AID 451; calls by dose curve; note: potency is the fitted concentration of half-maximal effect). Particulars: CHO-K1 GR-EFC translocation, beta-gal luminescence, 2 h. A digest of the protocol:
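CHO-K1 cells expressing nuclear EA and GR-ED fragments of b-gal; compounds titrated up to 46 uM final, 2 h at 37 C. GR nuclear translocation read as complemented b-gal luminescence after 1 h RT detection.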

The target in assay [6] is Mitogen-activated protein kinase 10 (Mus musculus) (UniProt Q61831). Briefly: JNK3 AlphaScreen Assay (AID 530).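 Note: kinase came from lysate of stimulated human HepG2 cells; signal reports phosphorylation of biotinylated GST-cJun 1-79 at Ser73 with 10 µM ATP; % is set by controls: 0 for no effect and ±100 for the full control effect.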 A digest of the protocol:
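qHTS format: compounds tested as titrations against IL-1beta/TNF-alpha-activated HepG2 lysate JNK3 with biotin-GST-cJun substrate and 10 uM ATP at room temperature. Loss of anti-phospho-cJun AlphaScreen signal indicates inhibition.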
Background: Bead proximity is the source of the signal in Alpha formats.

Assay [7] deals with 3',5'-cyclic-AMP phosphodiesterase 4B (Homo sapiens) (UniProt Q07343). Briefly: qHTS Assay for Inhibitors of PDE-IV (AID 607; active = well fitted activation curve with a large enough effect in the main read-out, with a control signal flat, not every such curve was filed as active; note: % of control where 0% means no effect). The method, boiled down:
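Cell-based read-out of cAMP via a modified cyclic nucleotide-gated channel and membrane potential dye (535/590 nm) in HEK293 cells expressing PDE4 endogenously. Compounds tested up to 22.9 uM final; 100 uM RO 20-1724 reference.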

A short description of assay [8]: qHTS Assay for Lipid Storage Modulators (AID 1519; calls by dose curve). Particulars: Drosophila S3 cells, BODIPY lipid droplet/cell ratio, laser cytometry, cells loaded with oleic acid; for activity change, negative = inhibition: at 25.7 µM (top of the series). A digest of the protocol: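 Cells seeded at 5,000 per well were treated with compounds over a concentration series and loaded with oleic acid (400 uM, as added). Lipid droplet fluorescence (488 nm excitation, 500-530 nm channel) was read by laser-scanning cytometry and normalized to 20 uM Triacsin C.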
Background: Quantitative high-throughput screening tests each substance at several concentrations.

The target in assay [9] is Ubiquitin carboxyl-terminal hydrolase 1 (Homo sapiens) (UniProt O94782). Briefly: Inhibitors of USP1/UAF1: Pilot qHTS (AID 504865; active = well fitted curve in the direction sought with a large enough effect; an effect the other way counts as inactive or inconclusive;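 note: rhodamine fluorescence freed from ubiquitin-rhodamine substrate followed over time; top concentration of the series differs between compounds; % is set by controls: 0 for no effect and ±100 for the full control effect; nearly all actives have a fitted effect of over 35% in size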). A digest of the protocol:
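USP1/UAF1 complex (1nM) preincubated with compound 15 min at room temperature, then Ub-Rho substrate (150nM final) added. Fluorescence read kinetically at 480/540 nm, 6 reads every 60 seconds. Buffer: 50mM HEPES pH 7.8, 0.5mM EDTA, 0.1 mg/ml BSA, 1mM TCEP, 0.01% Tween-20.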

The target in assay [10] is Glucocorticoid receptor (Homo sapiens) (UniProt P04150). Briefly: GR-GFP Redistribution (AID 450;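 active = compounds whose dose series gives a full or clear partial fitted curve of increased nuclear translocation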; note: potency is the fitted concentration of half-maximal effect). The settings on record: U2OS GR-GFP nuclear translocation, laser cytometry, 2 h.
Sequence of Glucocorticoid receptor (Homo sapiens) (P04150 whole entry, looked up, the tested form may be a part): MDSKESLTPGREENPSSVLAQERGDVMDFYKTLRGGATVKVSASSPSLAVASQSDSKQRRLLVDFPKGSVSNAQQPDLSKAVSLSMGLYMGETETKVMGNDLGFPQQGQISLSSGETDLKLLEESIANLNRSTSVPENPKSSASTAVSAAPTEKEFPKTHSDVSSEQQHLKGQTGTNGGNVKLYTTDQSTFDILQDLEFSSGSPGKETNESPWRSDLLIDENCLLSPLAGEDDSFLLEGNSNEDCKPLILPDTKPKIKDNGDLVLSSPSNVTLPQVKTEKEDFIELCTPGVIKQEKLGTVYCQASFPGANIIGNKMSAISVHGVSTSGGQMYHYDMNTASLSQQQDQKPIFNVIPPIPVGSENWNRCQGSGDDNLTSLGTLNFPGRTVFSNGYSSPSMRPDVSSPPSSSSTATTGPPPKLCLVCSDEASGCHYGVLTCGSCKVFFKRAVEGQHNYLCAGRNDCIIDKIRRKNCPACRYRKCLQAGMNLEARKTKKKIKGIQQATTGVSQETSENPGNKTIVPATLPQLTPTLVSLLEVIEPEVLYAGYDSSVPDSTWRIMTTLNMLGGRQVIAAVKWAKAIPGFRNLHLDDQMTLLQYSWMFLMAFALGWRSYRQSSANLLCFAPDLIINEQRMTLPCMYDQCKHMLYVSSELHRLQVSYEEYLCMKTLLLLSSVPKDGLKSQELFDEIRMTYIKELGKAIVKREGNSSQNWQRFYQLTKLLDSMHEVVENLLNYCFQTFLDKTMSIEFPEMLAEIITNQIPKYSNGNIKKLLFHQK
Assay [11] has as its target ATP-dependent 6-phosphofructokinase (Trypanosoma brucei brucei) (UniProt O15648). Briefly: qHTS Assay to Find Inhibitors of T. brucei phosphofructokinase: hit validation (AID 492961; active = well fitted curve in the direction sought with a large enough effect; an effect the other way counts as inactive or inconclusive; note: % is set by controls: 0 for no effect and ±100 for the full control effect). A digest of the protocol:
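Luminescence from ADP-Glo reports ADP generated as T. brucei PFK (1.25 nM) phosphorylates 0.5 mM fructose-6-phosphate using 0.1 mM ATP. Reactions ran 45 min at room temperature, pH 8.0.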

Assay [12] concerns the target Luciferin 4-monooxygenase (Photinus pyralis) (UniProt P08659). Briefly: Biochemical firefly luciferase enzyme assay for NPC (AID 624030; active = well fitted curve in the direction sought with a large enough effect; an effect the other way counts as inactive or inconclusive;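 note: purified P. pyralis luciferase at 10 nM with luciferin and ATP substrate; 0% = DMSO and -100% = full luciferase inhibition by PTC124 control; nearly all actives have a fitted effect of over 70% in size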). A digest of the protocol: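 Purified P. pyralis luciferase at 10 nM in 50 mM Tris Acetate (final), luminescence read within 5 minutes of enzyme addition to compounds. Activity normalised to PTC124 versus DMSO; concentration-response curves classed by r2, magnitude and activity.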

Assay [13] can be described thus: qHTS profiling for inhibitors of Plasmodium falciparum proliferation (AID 504749; active = well fitted curve in the direction sought with a large enough effect; an effect the other way counts as inactive or inconclusive;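 note: 0% = DMSO vehicle and full inhibition = artemisinin control; nearly all actives have a fitted effect of over 60% in size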). Particulars: P. falciparum in erythrocytes, SYBR Green DNA, 72 h, at 12.8 µM (top of the series). The method, boiled down: (§1)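 Readout was DNA-dye fluorescence from lysed cultures, ex 485/em 535 nm. Parasitized red cells had grown 72 h with compound; data scaled between 0.29 uM artemisinin and DMSO wells and corrected using vehicle-only plates.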

Assay [14] deals with 3D7. The description is as above. The settings on record: P. falciparum in erythrocytes, SYBR Green DNA, 72 h; series mostly up to 12.8 µM. A digest of the protocol:
as §1

Assay [15] concerns C2A. Described as above. The settings on record: P. falciparum in erythrocytes, SYBR Green DNA, 72 h; series mostly up to 12.8 µM. The method, boiled down:
as §1

In assay [16] the test system is CP217. Described as above. The settings on record: P. falciparum in erythrocytes, SYBR Green DNA, 72 h; series mostly up to 12.8 µM. A digest of the protocol: as §1
The test system of assay [17] is CP250. The description is as above. Particulars: P. falciparum in erythrocytes, SYBR Green DNA, 72 h; series mostly up to 12.8 µM. A digest of the protocol:
as §1

In assay [18] the test system is FAB9. Described as above. Particulars: P. falciparum in erythrocytes, SYBR Green DNA, 72 h; series mostly up to 12.8 µM. A digest of the protocol: as §1
The subject of assay [19] is JCK. The assay is described as above. The settings on record: P. falciparum in erythrocytes, SYBR Green DNA, 72 h; series mostly up to 12.8 µM. The method, boiled down:
as §1

Assay [20] has as its system PC49. The assay is described as above. Particulars: P. falciparum in erythrocytes, SYBR Green DNA, 72 h; series mostly up to 12.8 µM. A digest of the protocol:
as §1

[21] abbreviates: measured here: cell count channel max response.
Setting [22] is: measured here: lipid channel max response.

Sequence of Ubiquitin carboxyl-terminal hydrolase 1 (Homo sapiens) (O94782 whole entry, looked up): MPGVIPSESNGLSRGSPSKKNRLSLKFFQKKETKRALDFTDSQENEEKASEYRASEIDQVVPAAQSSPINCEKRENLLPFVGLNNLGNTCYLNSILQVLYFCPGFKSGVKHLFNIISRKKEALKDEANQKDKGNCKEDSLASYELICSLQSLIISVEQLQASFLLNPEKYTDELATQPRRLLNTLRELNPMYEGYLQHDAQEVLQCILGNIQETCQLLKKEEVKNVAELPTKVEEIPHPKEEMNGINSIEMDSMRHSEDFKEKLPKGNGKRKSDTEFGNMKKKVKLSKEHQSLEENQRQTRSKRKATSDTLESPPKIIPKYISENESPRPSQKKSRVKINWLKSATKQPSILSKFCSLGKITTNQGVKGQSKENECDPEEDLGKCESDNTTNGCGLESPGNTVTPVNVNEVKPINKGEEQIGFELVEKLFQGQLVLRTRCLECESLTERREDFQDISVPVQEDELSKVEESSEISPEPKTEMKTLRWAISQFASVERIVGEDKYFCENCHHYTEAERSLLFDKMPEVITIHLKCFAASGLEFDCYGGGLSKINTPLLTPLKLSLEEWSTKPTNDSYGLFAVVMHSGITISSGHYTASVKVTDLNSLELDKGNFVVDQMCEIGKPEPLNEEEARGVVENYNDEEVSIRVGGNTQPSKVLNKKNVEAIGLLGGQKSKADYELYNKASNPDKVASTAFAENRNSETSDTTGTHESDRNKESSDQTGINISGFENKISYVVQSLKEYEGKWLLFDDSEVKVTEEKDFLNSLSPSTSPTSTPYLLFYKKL
Sequence of 3',5'-cyclic-AMP phosphodiesterase 4B (Homo sapiens) (Q07343 whole entry, looked up): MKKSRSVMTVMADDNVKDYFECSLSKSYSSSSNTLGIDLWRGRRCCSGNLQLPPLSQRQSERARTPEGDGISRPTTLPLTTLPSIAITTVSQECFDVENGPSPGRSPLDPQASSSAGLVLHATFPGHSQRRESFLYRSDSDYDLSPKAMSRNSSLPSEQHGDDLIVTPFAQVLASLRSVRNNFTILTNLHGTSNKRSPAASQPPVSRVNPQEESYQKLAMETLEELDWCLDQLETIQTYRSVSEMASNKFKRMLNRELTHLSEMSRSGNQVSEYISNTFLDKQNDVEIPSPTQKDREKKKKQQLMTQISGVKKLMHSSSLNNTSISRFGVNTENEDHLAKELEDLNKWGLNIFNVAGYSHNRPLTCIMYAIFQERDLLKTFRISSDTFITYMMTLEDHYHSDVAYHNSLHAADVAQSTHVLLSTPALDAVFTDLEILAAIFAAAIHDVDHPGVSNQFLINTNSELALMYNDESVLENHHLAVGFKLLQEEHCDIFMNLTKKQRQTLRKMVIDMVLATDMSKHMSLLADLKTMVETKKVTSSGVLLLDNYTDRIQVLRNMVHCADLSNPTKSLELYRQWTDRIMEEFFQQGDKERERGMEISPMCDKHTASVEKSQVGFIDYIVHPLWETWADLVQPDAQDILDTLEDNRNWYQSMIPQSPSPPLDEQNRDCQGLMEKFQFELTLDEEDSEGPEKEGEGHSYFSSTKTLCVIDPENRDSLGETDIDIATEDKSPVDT
Sequence of Cytochrome P450 1A2 (Homo sapiens) (P05177 whole entry, looked up): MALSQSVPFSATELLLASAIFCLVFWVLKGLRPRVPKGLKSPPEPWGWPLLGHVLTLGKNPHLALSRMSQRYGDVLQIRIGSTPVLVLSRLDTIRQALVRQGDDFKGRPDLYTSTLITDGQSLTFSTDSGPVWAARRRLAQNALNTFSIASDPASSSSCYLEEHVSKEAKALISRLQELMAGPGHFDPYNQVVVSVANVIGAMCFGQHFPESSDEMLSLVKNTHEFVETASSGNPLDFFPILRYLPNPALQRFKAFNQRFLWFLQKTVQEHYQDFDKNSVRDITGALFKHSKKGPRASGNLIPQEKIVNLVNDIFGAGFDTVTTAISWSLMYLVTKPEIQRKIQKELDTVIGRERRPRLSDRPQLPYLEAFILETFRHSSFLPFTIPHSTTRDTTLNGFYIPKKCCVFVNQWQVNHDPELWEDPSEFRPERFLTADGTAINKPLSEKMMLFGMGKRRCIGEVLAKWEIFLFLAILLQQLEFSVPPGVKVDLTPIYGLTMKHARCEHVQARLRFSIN
Sequence of ATP-dependent 6-phosphofructokinase (Trypanosoma brucei brucei) (O15648 whole entry, looked up): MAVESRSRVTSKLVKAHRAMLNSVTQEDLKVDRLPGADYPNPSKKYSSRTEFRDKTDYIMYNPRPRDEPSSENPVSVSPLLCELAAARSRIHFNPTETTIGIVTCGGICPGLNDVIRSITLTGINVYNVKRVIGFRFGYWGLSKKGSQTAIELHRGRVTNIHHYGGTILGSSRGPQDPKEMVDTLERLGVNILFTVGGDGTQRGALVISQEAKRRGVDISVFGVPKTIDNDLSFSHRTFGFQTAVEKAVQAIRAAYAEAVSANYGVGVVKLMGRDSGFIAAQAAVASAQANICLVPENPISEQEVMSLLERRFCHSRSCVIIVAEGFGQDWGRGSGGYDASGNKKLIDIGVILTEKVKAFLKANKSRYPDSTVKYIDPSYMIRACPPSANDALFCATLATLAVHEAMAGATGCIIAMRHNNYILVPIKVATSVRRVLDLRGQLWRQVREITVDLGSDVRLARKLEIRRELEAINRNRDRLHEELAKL
Sequence of Luciferin 4-monooxygenase (Photinus pyralis) (P08659 whole entry, looked up): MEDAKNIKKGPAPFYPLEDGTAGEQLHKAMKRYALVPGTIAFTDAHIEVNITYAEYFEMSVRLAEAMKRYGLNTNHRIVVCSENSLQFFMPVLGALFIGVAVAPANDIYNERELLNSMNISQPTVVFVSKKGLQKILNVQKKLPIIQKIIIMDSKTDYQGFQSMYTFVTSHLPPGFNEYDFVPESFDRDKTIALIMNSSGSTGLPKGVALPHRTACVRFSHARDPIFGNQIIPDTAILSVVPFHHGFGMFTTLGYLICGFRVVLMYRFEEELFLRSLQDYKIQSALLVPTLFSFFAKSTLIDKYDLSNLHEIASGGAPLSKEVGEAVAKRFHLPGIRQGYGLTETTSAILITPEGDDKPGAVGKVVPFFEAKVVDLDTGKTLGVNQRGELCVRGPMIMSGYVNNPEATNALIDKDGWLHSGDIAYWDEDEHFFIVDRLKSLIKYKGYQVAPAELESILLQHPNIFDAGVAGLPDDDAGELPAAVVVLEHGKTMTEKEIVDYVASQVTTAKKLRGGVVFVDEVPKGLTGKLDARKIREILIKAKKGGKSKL

With `CC(=O)c1cc2ccccc2oc1=O`, the compound was classed as inactive in assay [1], in [4] and in assay [7]. For the same compound, the figures for the Potency in assay [2] and in [5] were 0.2 µM (active) and > 20.6 µM (inactive), respectively. For the same compound, the activity change, negative = inhibition in assay [3] is -3.16% (inactive); in [8], -3.99% (inactive). Moreover, the Potency result in assay [6] and in assay [9] was “inactive” each time. Besides, the max response in assay [8] (setting [21]) is -14%; in assay [8] (setting [22]) it was -18.4%.

Turning to `Cn1c(-c2ccc3c(c2)OCO3)cc(=O)c2ccccc21`, the compound was classed as inactive in assay [1] and in [4]. Moreover, the Potency in [2] was 5.01 µM (active); in assay [10] it was > 20.6 µM (inactive); in assay [5], > 20.6 µM (inactive). Besides, the activity change, negative = inhibition in [3] was -10.6% (inactive); in [8] it was 2.22% (inactive). Further, the Potency entry in assay [6] and in assay [9] was “inactive” throughout. The max response in assay [8] (setting [21]) was -4.86%; in assay [8] (setting [22]), -2.71%.

`CN1CC[C@@]23c4ccccc4N[C@H]1[C@]21CCN(C)[C@@H]3Nc2ccccc21`: the outcome in assay [1], in assay [4] and in assay [7] was inactive. Besides, the Potency result in assay [2], in assay [6] and in assay [9] was “inactive” throughout. For the same compound, the activity change, negative = inhibition in [3] is -9.09% (inactive); in assay [8], -2.36% (inactive). Moreover, in assay [5], the Potency was > 20.6 µM (inactive). The max response was -9.01% in assay [8] (setting [21]) and -11.8% in [8] (setting [22]).

Take `COc1cc2c(cc1OC)-c1cc3ccc(OC)c(OC)c3c[n+]1CC2`: the compound was classed as inactive in assay [1], in assay [4] and in [7]. Further, the Potency entry in [2] and in assay [9] was “inactive” throughout. In addition, the activity change, negative = inhibition in [3] was -18.1% (inactive); in assay [8], 1.8% (inactive). Further, the Potency in assay [10] and in assay [5] was > 20.6 µM (inactive) throughout. The max response in [8] (setting [21]) is -8.72%; in assay [8] (setting [22]) it was -7.96%.

As to `O=C(/C=C\C=C/c1ccc2c(c1)OCO2)N1CCCCC1`, the compound was called inactive in assay [1] and in [4]. In addition, the Potency in assay [2] is 3.16 µM (active). Also, the activity change, negative = inhibition in assay [3] is -3.46% (inactive); in assay [8], 2% (inactive). In addition, the Potency entry in assay [6] is “inactive”. Besides, the max response was -1.9% in [8] (setting [21]) and 1.28% in assay [8] (setting [22]).

With `CC(=O)C[C@H](c1ccc([N+](=O)[O-])cc1)c1c(O)c2ccccc2oc1=O`, the compound was called inactive in assay [1], in assay [4], in assay [7] and in [11]. Besides, the Potency entry in assay [2], in assay [6], in [9], in assay [12], in assay [14] and in assay [15] was “inactive” each time. Also, the Potency entry in [16], in assay [17], in assay [18], in [19] and in [20] was “inactive” in each case. Also, the results for the activity change, negative = inhibition in assay [3] and in [8] were -1.36% (inactive) and 3.15% (inactive), respectively. Also, the max response in assay [8] (setting [21]) was -11.4%; in [8] (setting [22]), -10.7%. For the same compound, the activity, negative = inhibition in assay [13] (parasite line A) is 7.55% (inactive); in assay [13] (parasite line B), 3.6% (inactive).

For `CCN1CCN(C(=O)N[C@H](C(=O)N[C@@H]2C(=O)N3[C@@H]2SC(C)(C)[C@@H]3C(=O)O)c2ccccc2)C(=O)C1=O`, the compound was called inactive in assay [1], in [4] and in assay [7]. Further, the Potency entry in assay [2], in [6] and in assay [9] was “inactive” throughout. The activity change, negative = inhibition in assay [3] was -2.87% (inactive); in [8], 0.264% (inactive). Further, the max response in assay [8] (setting [21]) is -7.94%; in [8] (setting [22]), -7.68%.

With `CNC[C@H](O)[C@H](O)[C@H](O)[C@H](O)CO`, the compound was classed as inactive in [1], in assay [4] and in [7]. The Potency entry in assay [2], in assay [6] and in assay [9] was “inactive” throughout. Also, the activity change, negative = inhibition in [3] was 3.99% (inactive); in assay [8], -1.7% (inactive). Besides, the max response in assay [8] (setting [21]) was -11%; in assay [8] (setting [22]) it was -14.3%.

(Values after PubChem BioAssay (NCATS).)
